Results from PubChem BioAssay AID1851 (National Center for Advancing Translational Sciences (NCATS), 2009).
Values joined by “and” are separate entries in the source; they are usually repeats but may differ in a detail not shown here. Equal values may be shown once. The campaign covered roughly 16,000 compounds. About 5,700 (36%) were called active. Inconclusive results (about 24%) are left out. The call rests on the fitted dose curve; in most records, active means well fitted curve in the direction sought with a large enough effect; inconclusive means small, poorly fitted or top-dose-only effect, or effect the other way; inactive means no such curve, though single readings can be large or run the other way. The list shows a part of the results. Peptide text beside a SMILES is read from it. * marks the point of attachment. Cbz = O=C(OCc1ccccc1)*

target: Cytochrome P450 1A2 (Homo sapiens) (UniProt P05177); experiment: Cytochrome panel assay with activity outcomes; conditions: recombinant CYP, pro-luciferin dealkylation, luminescence, p450-cyp1a2; series mostly up to 57.1 µM
Sequence (P05177 whole entry, looked up): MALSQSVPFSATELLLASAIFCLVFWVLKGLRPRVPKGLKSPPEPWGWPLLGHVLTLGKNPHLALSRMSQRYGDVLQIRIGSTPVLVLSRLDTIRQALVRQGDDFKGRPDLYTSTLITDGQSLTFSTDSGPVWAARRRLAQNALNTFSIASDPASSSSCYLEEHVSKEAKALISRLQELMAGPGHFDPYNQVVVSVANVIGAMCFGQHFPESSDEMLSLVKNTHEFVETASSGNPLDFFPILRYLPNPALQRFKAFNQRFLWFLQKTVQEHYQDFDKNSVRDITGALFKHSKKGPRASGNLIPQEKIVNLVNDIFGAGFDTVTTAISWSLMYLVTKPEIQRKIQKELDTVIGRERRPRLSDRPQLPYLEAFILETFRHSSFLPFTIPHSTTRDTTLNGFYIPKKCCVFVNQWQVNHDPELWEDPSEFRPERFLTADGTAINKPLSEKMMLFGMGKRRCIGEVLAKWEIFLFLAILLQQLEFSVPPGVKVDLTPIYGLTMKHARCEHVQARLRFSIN
On the % scale 0 is the no-effect control and ±100 the full control effect.

SMILES | AC50 | activity, negative = inhibition
CC(=O)OCC(=O)[C@@]1(O)[C@H](C)C[C@@H]2[C@H]3CCC4=CC(=O)C=C[C@]4(C)[C@]3(F)[C@@H](O)C[C@@]21C | inactive | 
O=C(Nc1ccccc1C(=O)NCC1CCCO1)c1ccc(Cl)cc1Cl (centres undefined) | 8.91 µM (active) | 
C[C@@H]1/C=C\CC(=O)OC[C@H](C)C(=O)N2CCC[C@@H]2C(=O)OC1 |  | -1.21% [at 11.4 µM] (inactive)
COc1ccc(CNc2nc(-c3ccccc3CN(C)C)nc3ccccc23)c(OC)c1 | 10 µM (active) | 
CC1CC2(CCCCC2)N2C(=O)C(=O)c3cccc1c32 (centres undefined) | 2.24 µM (active) | 
Cn1cccc1C(=O)N1CCC2(CCCN(c3cccc(-c4ccccc4)c3)C2)CC1 | 15.8 µM (active) | 
COc1cc2c(cc1NC(=O)c1cc(-c3cccnc3)nc3ccc(C)cc13)oc1ccccc12 | 12.6 µM (active) | 
CC(=O)Nc1ccc(S(=O)(=O)N2CCN(c3nc(NC4CCCC4)c4ccccc4n3)CC2)cc1 | inactive | 
COc1ccc([N+](=O)[O-])cc1NCc1ccccc1C | 2.82 µM (active) | 
CC(C)NC(=O)N1CCCC2(CCN(C(=O)c3csnn3)CC2)C1 | inactive | 
CN1CCC(=C2c3ccccc3C=Cc3ccccc32)CC1 | inactive | 
CN(C)c1ncc2nc(-c3ccc(F)cc3)c(=O)n(C[C@H]3CCCO3)c2n1 | 2.51 µM (active) | 
CN(C)CC(CN(C)C)c1ccccn1 |  | -16.5% [at 11.4 µM] (inactive)
O=C(CSc1nnc(CNc2ccc(F)cc2)o1)OC1CCCCC1 | 25.1 µM (active) | 
COCCn1c(=O)cnc2cnc(Nc3cccc(OC)c3)nc21 | 0.794 µM (active) | 
Cc1cc(C(=O)OC2CCOC2=O)c2ccccc2n1 (centres undefined) | 2.82 µM (active) | 
CN(C)S(=O)(=O)c1ccc(NC(=O)COC(=O)c2ccccn2)cc1 | inactive | 
CCCC(c1cc(C(C)(C)C)c(O)cc1C)c1cc(C(C)(C)C)c(O)cc1C |  | -12.3% [at 2.29 µM] (inactive)
CC(C)NCC[C@@H](O)c1cc2ccccc2o1 |  | -2.1% [at 2.29 µM] (inactive)
C=CC(C)(C)c1[nH]c2ccccc2c1C1=C(O)C(=O)C(c2c[nH]c3c(CC=C(C)C)cccc23)=C(O)C1=O | 25.1 µM (active) | 
COc1ccc(NC(=O)C(c2ccc(OC)cc2)N(C)C(=O)CNC(C)=O)cc1 (centres undefined) | inactive | 
CSc1nc2c(c(C(F)(F)F)n1)CC(C)CC2 (centres undefined) | 25.1 µM (active) | 
CS(=O)(=O)N(Cc1cc2ccccc2[nH]c1=O)C1CCCCC1 | inactive | 

SMILES | AC50 | activity, negative = inhibition
CC(C)NC(=O)N1CC[C@@]2(CCCN(S(C)(=O)=O)C2)C1 | inactive | 
COc1ccc(C(=O)N2CCCCC2)cc1S(=O)(=O)Nc1ccccc1 | inactive | 
Cn1c(=O)c(-c2ccccc2)nc2cnc(OCc3ccccc3)nc21 | 1.58 µM (active) | 
COC(=O)CCC(NC(=O)OCc1ccccc1)C(=O)NC(CC(C)C)C(=O)OC (centres undefined) (Cbz-Glu(OMe)-Leu-OMe; configuration not given here) | inactive | 
CC(=O)Nc1ccc(C#Cc2ccc(NC(C)=O)cc2)cc1 | inactive | 
C=CC(=O)NC(NC(=O)C=C)c1ccc(Br)cc1 | inactive | 
CCOc1ccc(/C(O)=C2/C(=O)C(=O)N(CCCn3ccnc3)C2c2cccs2)cc1Cl (centres undefined) | 15.8 µM (active) | 
CN(C)[C@@H]1C(=O)C(C(N)=O)=C(O)[C@]2(O)C(=O)C3=C(O)c4c(O)ccc(Cl)c4[C@H](O)[C@H]3C[C@@H]12 | inactive | 
Cc1ccc(/C=N\Nc2nc3ccc(Cl)cc3[nH]2)o1 | 2 µM (active) | 
Cc1cnc(CNc2ncnc3ccc(-c4ccccc4C(F)(F)F)cc23)cn1 | 12.6 µM (active) | 
COc1ccccc1-c1nc(N(C)C)c2ccccc2n1 | 0.398 µM (active) | 
CCOC(=O)COc1c(OC)cc(Cl)cc1C1Nc2ccccc2C(=O)N1c1ccc(F)cc1 (centres undefined) | inactive | 
CN(C)C(=O)c1ccc(-n2nc(C(F)(F)F)c3c2CCCC3)cc1 | 22.4 µM (active) | 
COc1cccc(OCC(=O)NN=C2c3ccccc3-c3ccccc32)c1 | 0.501 µM (active) | 
O=C(N/C(=C\c1cccs1)C(=O)N1CCCCCC1)c1ccccc1 | inactive | 
CCCCNc1c(C(=O)OCC)c(C)nc2c1cnn2CC | 63.1 nM (active) and 631 nM (active) | 
O=C(Nc1cccc(F)c1)N1CC[C@@]2(CCCNC2)C1 | inactive | 
CCOC(=O)c1nnn(-c2nonc2N)c1-c1ccc(C)cc1 | 0.891 µM (active) | 
O=C(O)CCC(=O)Nc1ccc(C(=O)N2CCCCC2)cc1 | inactive | 
CO[C@@]12C[C@@H](COC(=O)c3cncc(Br)c3)CN(C)[C@H]1Cc1cn(C)c3cccc2c13 | 5.01 µM (active) | 
Cc1cc2[nH]c(=O)c3ccccc3n2n1 | 1.26 µM (active) | 
N#C/C(=N\O)c1nc(-c2ccccc2)cs1 | 6.31 µM (active) | 
CCN(CC)S(=O)(=O)N1CCC(C(=O)NCc2ccc(C)cc2)CC1 | inactive | 

SMILES | AC50 | activity, negative = inhibition
Cn1c(-c2ccc(Br)cc2)cnc1NCc1cccnc1 | 12.6 µM (active) | 
Cc1cnc(CNc2nc(-c3ccccc3Cl)nc3ccccc23)cn1 | 6.31 µM (active) | 
CNC(=O)[C@@H]1O[C@@H](n2cnc3c(N)ncnc32)[C@@H](O)[C@H]1O | inactive | 
COC(=O)c1[nH]c2cc(OC)ccc2c1NC(=O)c1ccc2c(c1)OCO2 | 2.51 µM (active) | 
CCc1nc(SCC(=O)N2CCCc3ccccc32)c2oc3ccccc3c2n1 | 1.26 µM (active) | 
Cn1ncc([N+](=O)[O-])c1C(=O)N1CCOCC1 | inactive | 
CCOC(=O)c1c(NC(=O)CSc2nnc(C)s2)sc2c1CCCCC2 | 8.91 µM (active) | 
O=C(c1csnn1)N1CCC2(CCN(Cc3ccccc3)CC2)CC1 | inactive | 
CCCCCCCCCCCCC/C=C\[C@@H](O)[C@H](CO)NC(C)=O | 20 µM (active) | 
CCOc1cc(CNCCc2ccc(S(N)(=O)=O)cc2)ccc1OCc1ccc(Cl)cc1 | inactive | 
Nc1nc2c(c(=O)[nH]1)N(C=O)[C@H](CNc1ccc(C(=O)N[C@@H](CCC(=O)O)C(=O)O)cc1)CN2 |  | -1.33% [at 25.6 µM] (inactive)
c1cncc(-c2cc(NCc3cccs3)ncn2)c1 | 1 µM (active) | 
CCOc1ccc(NC(=O)CN2CCN(S(=O)(=O)c3ccc(Cl)cc3)CC2)cc1 | 25.1 µM (active) | 
CN1CCN(c2nc3cc(C(F)(F)F)ccc3n3cccc23)CC1 | 200 nM (active) and 39.8 nM (active) | 
Cc1cccc(CNc2ncncc2-c2cccc(NS(C)(=O)=O)c2)c1 | 12.6 µM (active) | 
N#Cc1cccc(NC(=O)N2CC[C@@]3(CCCN(C(=O)c4ccco4)C3)C2)c1 | inactive | 
COc1ccc(-n2c(=O)c(-c3ccc(F)cc3)nc3cncnc32)cc1 | inactive | 
CN(C)CC(O)COc1cccc(OCC(O)CN(C)C)c1 (centres undefined) | inactive | 
N#CCCn1c(=O)c(-c2ccc(Cl)cc2)nc2cnc(OCc3ccccc3)nc21 | 2 µM (active) | 
O=C(c1cccc(F)c1)N1CCC2(CCCN(Cc3ccccc3)C2)CC1 | inactive | 
Clc1ccc2c(NCCNC3CCCCC3)ccnc2c1 |  | -10.2% [at 2.29 µM] (inactive)
CSc1n[nH]c(-c2sccc2OCc2ccc(C)cc2)n1 | 1.41 µM (active) | 
Cc1ccc(NC(=O)CCC(=O)NNS(=O)(=O)c2ccccc2)c(C)c1 | inactive | 
